USP28 block: inhibitors of human USP28 deubiquitinase | Ubiquitin carboxyl-terminal hydrolase 28 (Homo sapiens), Q96RU2 | purified USP28, Ub-rhodamine cleavage fluorescence, 30 min | inhibition, % at 25 µM | hit rate 3% among 47,000 | AID 1645857, 2021
USP17 inh: inhibitors of human USP17 deubiquitinase | purified USP17, Ub-rhodamine cleavage fluorescence, 3 h | inhibition, % at 50 µM | hit rate 6.5% among 47,000 | AID 1645855, 2021
USP8 inh: inhibitors of human USP8 deubiquitinase; inhibition, % at 20 µM; AID 1645853, 2021; hit rate 4.2% among 47,000; Ubiquitin carboxyl-terminal hydrolase 8 (Homo sapiens), P40818; purified USP8, Ub-rhodamine cleavage fluorescence, 30 min
Target sequence (P40818 whole entry, looked up): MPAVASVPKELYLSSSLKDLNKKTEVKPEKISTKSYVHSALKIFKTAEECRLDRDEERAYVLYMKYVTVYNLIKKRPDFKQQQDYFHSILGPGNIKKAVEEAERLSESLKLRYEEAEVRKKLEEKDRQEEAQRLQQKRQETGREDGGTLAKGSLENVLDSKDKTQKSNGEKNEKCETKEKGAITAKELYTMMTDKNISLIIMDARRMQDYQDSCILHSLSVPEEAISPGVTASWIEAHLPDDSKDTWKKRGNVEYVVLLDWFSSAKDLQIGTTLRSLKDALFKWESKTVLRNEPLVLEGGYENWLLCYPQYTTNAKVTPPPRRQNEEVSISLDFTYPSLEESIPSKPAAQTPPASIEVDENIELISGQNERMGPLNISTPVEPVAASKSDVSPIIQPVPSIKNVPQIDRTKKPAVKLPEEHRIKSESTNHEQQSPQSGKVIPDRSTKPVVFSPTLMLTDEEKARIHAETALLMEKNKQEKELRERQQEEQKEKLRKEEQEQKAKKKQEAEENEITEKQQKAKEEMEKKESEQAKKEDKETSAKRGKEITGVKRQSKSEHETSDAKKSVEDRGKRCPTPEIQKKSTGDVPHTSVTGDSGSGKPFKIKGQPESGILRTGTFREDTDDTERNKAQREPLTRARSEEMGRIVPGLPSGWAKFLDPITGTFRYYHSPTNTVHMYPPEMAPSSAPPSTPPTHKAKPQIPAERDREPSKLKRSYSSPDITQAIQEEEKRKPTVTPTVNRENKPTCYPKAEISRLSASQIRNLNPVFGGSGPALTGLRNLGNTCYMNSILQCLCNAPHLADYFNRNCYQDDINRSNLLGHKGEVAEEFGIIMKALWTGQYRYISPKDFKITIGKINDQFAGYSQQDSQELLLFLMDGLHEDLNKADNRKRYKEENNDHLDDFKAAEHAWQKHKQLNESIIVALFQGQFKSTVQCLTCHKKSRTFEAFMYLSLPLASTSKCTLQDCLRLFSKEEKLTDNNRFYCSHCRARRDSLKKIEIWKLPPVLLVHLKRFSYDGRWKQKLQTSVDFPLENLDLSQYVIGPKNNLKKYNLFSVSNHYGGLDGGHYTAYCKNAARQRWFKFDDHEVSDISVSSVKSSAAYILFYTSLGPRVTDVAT
USP30 block: inhibitors of human USP30 deubiquitinase. Ubiquitin carboxyl-terminal hydrolase 30 (Homo sapiens), Q70CQ3. purified USP30, Ub-rhodamine cleavage fluorescence. inhibition, % at 25 µM. hit rate 5.3% among 47,000
Large screens that a line does not name were inactive. Hits are enriched below; roughly 13% of the tested compounds scored in any of these assays. Rule as the data show it: active = inhibition above about 30%; inactive = the rest.

Cc1ccccc1-n1ncc2c(=O)n(CC(=O)Nc3ccc4c(c3)OCCO4)cnc21	USP17 inh 30.4
Cc1ccc(-n2nnc(C(=O)Nc3ccc(F)cc3F)c2C)cc1	none
COC(=O)c1ccc2c(=O)n(CCCCCC(=O)NCCc3ccccc3Cl)c(=O)[nH]c2c1	USP8 inh 43
Cc1cccc(CNC(=O)C2CCCN(S(=O)(=O)Cc3ccccc3Cl)C2)c1 (configuration not stated)	USP30 block 39
COCCN1Cc2c(C(=O)NC(C)C(C)C)ncn2-c2ccccc2S1(=O)=O (configuration not stated)	none
O=C(N1CCOCC1)N1CCC2(CCN(c3ncccn3)CC2)C1	none
O=C(O)c1c(CNCc2cccs2)c2ccccc2n1Cc1cccc(F)c1	USP17 inh 47
O=C(CCC(=O)c1ccc(F)cc1)Nc1ccccc1F	none
COc1ccccc1CNC(=O)c1cccc2cccnc12	none
COC(=O)c1ccccc1NC(=O)C1CCCN(c2nnc(-n3cccc3)s2)C1 (configuration not stated)	USP8 inh 40, USP30 block 36 (no result: USP17 inh)
CC12C(=O)N(c3ccc4c(c3)OCCO4)C(=O)N1CCc1c2[nH]c2ccccc12 (configuration not stated)	none
Cc1nc(-c2ccccn2)sc1C(=O)Nc1ccc(C#N)cc1	USP30 block 54
Cc1ccccc1-c1nc2c3c(C)c(C)n(-c4cccnc4)c3ncn2n1	none
Cc1ccccc1NC(=O)c1ccc(C)c(S(=O)(=O)N2CCOCC2)c1	none
O=C(Nc1cccc(OC(=O)c2ccc3c(c2)OCO3)c1)c1ccccc1	none
Cc1nn(CC(=O)Nc2ccc(Br)c3cccnc23)c(=O)c2ccccc12	USP17 inh 65.1
O=C1CC(C(=O)Nc2ccccc2)n2nc(-c3ccccc3)cc2N1 (configuration not stated)	USP30 block 34
Cc1cccc2sc(NC(=O)c3nnn(-c4ccc(F)cc4)n3)nc12	USP17 inh 56
Cc1cc(Nc2nc3ccccc3nc2N2CCN(c3ccccc3F)CC2)n(-c2ccccc2)n1	none
NC(=O)c1nc(-c2ccc(OCc3ccccc3)cc2)nc2c1[nH]c(=O)n2-c1ccccc1	none
COc1ccc(Cl)cc1S(=O)(=O)N(C)CC(=O)Nc1ccc2c(c1)OCCO2	none
COc1cn(-c2ccc(F)cc2)nc1C(=O)Nc1ccc(Cl)cc1Cl	USP8 inh 48.8
CCCCCCC(C)/C=C(C)/C=C/C(=O)N[C@H]1CC2(O[C@H]1O)[C@@H]1O[C@@H]1C(=O)[C@@H]1O[C@@H]12 (some centres not stated)	USP17 inh 30.4, USP30 block 42.1
COc1ccccc1NC(=O)c1nc(-c2cn(-c3cccc(F)c3)nn2)no1	USP8 inh 96.1
COc1ccccc1CNC(=O)Nc1cccc2ccccc12	USP17 inh 53, USP8 inh 71, USP30 block 30
Cc1cn2c(S(=O)(=O)N3CCCCC3)c(C(C)C)nc2s1	none
CCc1ccc(C2c3c(oc4ccccc4c3=O)C(=O)N2c2nncs2)cc1 (configuration not stated)	USP17 inh 51.1
Cc1cccc(NC(=O)CCn2cnc3c2c(=O)n(C)c(=O)n3C)c1C	none
COC(=O)c1ccc(NS(=O)(=O)c2c[nH]c3ccc([N+](=O)[O-])cc23)cc1	USP17 inh 45
COc1ccc2nc(N3C(=O)c4oc5ccccc5c(=O)c4C3c3ccc([N+](=O)[O-])cc3)sc2c1 (configuration not stated)	none
CCn1c(CCc2ccc(NC(=O)c3ccccn3)cc2)nc2ccccc21	none (no result: USP28 block, USP30 block)
O=C(O)c1c(CNC2CCCCC2)c2ccccc2n1Cc1cccc(F)c1	none
CCOC(=O)CSc1nc2nccnc2c(=O)n1Cc1ccccc1	none
NC(=O)c1cccc(NC(=O)c2cc(Cl)c3c(c2)OCO3)c1	USP28 block 48
COc1ccc(-n2nnc3c(SCC(=O)Nc4cc(C)on4)ncnc32)cc1	USP17 inh 57.2
Cc1cc2ncc(-c3ccsc3)c(N)n2n1	none
